Source: PubChem BioAssay AID1159580 (chemical genetic matrix, 2015)
The campaign covered roughly 5,500 compounds. About 2,000 (36%) were called active. Roughly 18% stayed inconclusive and do not appear here. Cut-off read from the data, not from the text of the source: active = normalized growth mostly below about 0.91 (no sharp cut-off); inconclusive = no clear call, values can overlap the other calls; inactive = mostly above about 0.92. This is one part of the list.

Test: chemical genetic growth profiling, strain panel (AID 1159580);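 note: tested at 20 µM; growth read once vehicle control cultures reached saturation at 30 °C; 1 = growth at the plate median or of vehicle wells; lower values mean less growth of the strain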
Details: S. cerevisiae deletion strains, growth OD

Measured: normalized growth

COc1cc(-c2oc3cc(O)ccc3c(=O)c2O)ccc1O
inactive: locus YAL030W, strain snc1, stronger effect = lower value 0.977 | locus YBL061C, strain skt5, stronger effect = lower value 0.926 | locus YBR009C, strain hhf1, stronger effect = lower value 0.925 | locus YBR171W, strain sec66, stronger effect = lower value 1 | locus YCL011C, strain gbp2, stronger effect = lower value 0.942 | locus YCL016C, strain dcc1, stronger effect = lower value 0.961 | locus YCL061C, strain MRC1, stronger effect = lower value 0.993 | locus YCL069W, strain vba3, stronger effect = lower value 0.987 | locus YCR088W, strain abp1, stronger effect = lower value 1.02 | locus YDL005C, strain med2, stronger effect = lower value 1.03 | locus YDL040C, strain nat1, stronger effect = lower value 1.01 | locus YDR001C, strain nth1, stronger effect = lower value 1.02 | locus YDR159W, strain sac3, stronger effect = lower value 1.06 | locus YDR297W, strain sur2, stronger effect = lower value 0.958 | locus YDR335W, strain msn5, stronger effect = lower value 0.971 | locus YDR392W, strain spt3, stronger effect = lower value 0.868 | locus YEL003W, strain gim4, stronger effect = lower value 0.961 | locus YEL037C, strain rad23, stronger effect = lower value 0.972 | locus YEL061C, strain CIN8 (second series), stronger effect = lower value 1 | locus YER016W, strain bim1, stronger effect = lower value 0.986 | locus YER111C, strain swi4, stronger effect = lower value 0.979 | locus YER155C, strain BEM2 (second series), stronger effect = lower value 0.977 | locus YFR010W, strain ubp6, stronger effect = lower value 0.906 | locus YGL167C, strain pmr1, stronger effect = lower value 0.995 | locus YGL227W, strain vid30, stronger effect = lower value 1.04 | locus YGL240W, strain doc1, stronger effect = lower value 1.04 | locus YJL092W, strain hpr5, stronger effect = lower value 1.01 | locus YJL095W, strain BCK1 (second series), stronger effect = lower value 0.967 | locus YJL115W, strain asf1, stronger effect = lower value 1.01 | locus YJL129C, strain trk1, stronger effect = lower value 0.911 | locus YJL154C, strain vps35, stronger effect = lower value 1 | locus YKL160W, strain elf1, stronger effect = lower value 0.912 | locus YKR026C, strain gcn3, stronger effect = lower value 1.02 | locus YKR091W, strain srl3, stronger effect = lower value 1 | locus YLL001W, strain dnm1, stronger effect = lower value 0.959 | locus YLL026W, stronger effect = lower value 0.954 | locus YLL041C, strain sdh2, stronger effect = lower value 0.994 | locus YLR258W, strain gsy2, stronger effect = lower value 0.935 | locus YLR320W, strain mms22, stronger effect = lower value 0.9 | locus YLR342W, strain FKS1, stronger effect = lower value 0.966 | locus YLR370C, strain arc18, stronger effect = lower value 0.96 | locus YLR384C, strain iki3, stronger effect = lower value 0.987 | locus YML120C, strain ndi1, stronger effect = lower value 0.975 | locus YMR125W, strain sto1, stronger effect = lower value 1.11 | locus YMR129W, stronger effect = lower value 0.998 | locus YMR205C, strain PFK2, stronger effect = lower value 0.926 | locus YNL071W, strain lat1, stronger effect = lower value 0.96 | locus YNL248C, strain rpa49, stronger effect = lower value 0.968 | locus YNL322C, strain KRE1 (second series), stronger effect = lower value 1.03 | locus YNR049C, strain mso1, stronger effect = lower value 1 | locus YOR001W, strain rrp6, stronger effect = lower value 0.917 | locus YOR080W, strain dia2, stronger effect = lower value 1 | locus YOR265W, strain rbl2, stronger effect = lower value 0.968 | locus YOR290C, strain snf2, stronger effect = lower value 0.888 | locus YPL078C, strain atp4, stronger effect = lower value 0.927 | locus YPL106C, strain sse1, stronger effect = lower value 0.935 | locus YPL240C, strain hsp82, stronger effect = lower value 0.972
active: locus YAL021C, strain ccr4, stronger effect = lower value 0.743 | locus YAL026C, strain drs2, stronger effect = lower value 0.873 | locus YBR023C, strain chs3, stronger effect = lower value 0.861 | locus YBR231C, strain swc5, stronger effect = lower value 0.826 | locus YBR279W, strain paf1, stronger effect = lower value 0.853 | locus YDR069C, strain doa4, stronger effect = lower value 0.774 | locus YDR137W, strain rgp1, stronger effect = lower value 0.763 | locus YDR195W, strain ref2 1.18 [resistant] | locus YDR334W, strain swr1, stronger effect = lower value 0.887 | locus YER015W, strain faa2, stronger effect = lower value 0.859 | locus YGL173C, strain kem1, stronger effect = lower value 0.86 | locus YGL253W, strain hxk2, stronger effect = lower value 0.833 | locus YHR013C, strain ard1, stronger effect = lower value 0.814 | locus YHR027C, strain rpn1, stronger effect = lower value 0.788 | locus YHR142W, strain chs7, stronger effect = lower value 0.827 | locus YJL164C, strain tpk1, stronger effect = lower value 0.829 | locus YJL166W, strain qcr8, stronger effect = lower value 0.895 | locus YJL187C, strain SWE1, stronger effect = lower value 0.885 | locus YLR027C, strain aat2, stronger effect = lower value 0.902 | locus YLR221C, strain rsa3, stronger effect = lower value 0.899 | locus YLR262C, strain YPT6 (second series), stronger effect = lower value 0.748 | locus YLR357W, strain rsc2, stronger effect = lower value 0.8 | locus YMR058W, strain fet3, stronger effect = lower value 0.306 | locus YMR231W, strain pep5, stronger effect = lower value 0.906 | locus YNL209W, strain ssb2, stronger effect = lower value 0.647 | locus YOR070C, strain gyp1, stronger effect = lower value 0.873 | locus YOR083W, strain WHI5, stronger effect = lower value 0.85 | locus YOR106W, strain vam3, stronger effect = lower value 0.567 | locus YOR270C, strain vph1, stronger effect = lower value 0.542 | locus YPL051W, strain arl3, stronger effect = lower value 0.744
